{"source": "PubChem BioAssay (Tox21)", "note": "“And” between values parts separate entries of the source, which are not always exact repeats. Identical values can stand only once. The source made the active and inactive calls. Where a call stands in place of a potency, no number is given. Calls follow the shape of the dose curve; as a rule, active = well fitted curve in the direction sought with a large enough effect in the signal ratio in the repeat runs (not every such curve was filed as active); inconclusive = weak or mixed curves, or effect the other way; inactive = no such curve, though single readings can be large or run the other way; the % refers to the signal ratio. Potency is read from the fitted curve at half-maximal effect.", "data": [{"target": "Estrogen receptor (Homo sapiens) (UniProt P03372)", "sequence (P03372 whole entry, looked up)": "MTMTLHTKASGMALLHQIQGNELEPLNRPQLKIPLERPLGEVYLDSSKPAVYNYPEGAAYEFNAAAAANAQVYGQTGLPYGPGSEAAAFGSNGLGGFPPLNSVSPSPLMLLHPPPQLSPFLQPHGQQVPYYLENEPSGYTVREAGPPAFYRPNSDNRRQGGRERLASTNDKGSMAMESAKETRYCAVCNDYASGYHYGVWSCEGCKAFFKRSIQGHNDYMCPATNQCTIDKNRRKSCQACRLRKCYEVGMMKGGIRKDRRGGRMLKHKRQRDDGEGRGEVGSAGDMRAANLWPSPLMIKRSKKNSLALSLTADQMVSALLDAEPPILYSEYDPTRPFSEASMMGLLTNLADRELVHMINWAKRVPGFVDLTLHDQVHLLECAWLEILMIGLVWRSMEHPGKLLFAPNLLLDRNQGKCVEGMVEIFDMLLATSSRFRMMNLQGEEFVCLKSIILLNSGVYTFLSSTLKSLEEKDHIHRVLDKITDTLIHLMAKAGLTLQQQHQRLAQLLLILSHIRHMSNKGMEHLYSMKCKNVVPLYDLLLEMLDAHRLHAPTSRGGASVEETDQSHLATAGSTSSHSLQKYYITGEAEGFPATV", "assay": "qHTS assay to identify small molecule antagonists of the estrogen receptor alpha (ER-alpha) signaling pathway (AID 743069)", "details": "HEK293 ER-alpha-UAS-bla, beta-lactamase ratio, antagonist mode; series mostly up to 69.4 µM", "source_text": "National Center for Advancing Translational Sciences [NCATS]\nNIH Chemical Genomics Center [NCGC]\nU.S. Environmental Protection Agency [EPA]\nNational Institutes of Environmental Health Sciences [NIEHS]\nNational Toxicology Program [NTP]\nU.S. Food and Drug Administration [FDA]\nEstrogen receptor (ER), a nuclear hormone receptor, plays an important role in development, metabolic homeostasis and reproduction. Two subtypes of ER, ER-alpha and ER-beta have similar expression patterns with some uniqueness in both types. Endocrine disrupting chemicals (EDCs) and their interactions with steroid hormone receptors like ER causes disruption of normal endocrine function. To identify the compounds that inhibit ER signaling, an ER-alpha-UAS-bla GripTiteTM cell line (Invitrogen, Carlsbad, CA, USA) containing a beta-lactamase reporter gene under the control of an Upstream Activator Sequence (UAS) stably integrated into HEK293 cells was used to screen the Tox21 10K compound library.\nTox21 Assay Protocol Summary:\nER-alpha-bla cells were cultured in assay medium containing 2% charcoal stripped FBS overnight in the culture flasks before the assay was performed. The cells were dispensed at 5,000 cells/5 uL of assay medium per well into black wall/clear-bottom 1536-well plates using a Multidrop Combi (ThermoFisher Scientific, Waltham, MA) dispenser. After the assay plates were incubated at a 37C and 5% CO2 for 4 hr, 23 nL of compounds dissolved in DMSO, positive controls or DMSO only was transferred to the assay plate by a Pintool station (Kalypsys, San Diego, CA), followed by addition of 1 uL of 17beta-estradiol in assay medium using a Flying Reagent Dispenser (Aurora Discovery, San Diego, CA). The plates were incubated at 37C and 5% CO2 for 18 hr. Then 1 uL of LiveBLAzerTM B/G FRET substrate was added using a Flying Reagent Dispenser, the plates were incubated at room temperature for 2 hours, and fluorescence intensity was measured by an Envision plate reader (PerkinElmer, Shelton, CT).", "values": [{"smiles": "C=CC(N)CCC(=O)O", "note": "(stereo not given)", "Potency": "inactive"}, {"smiles": "CC(=O)[C@]1(O)Cc2c(O)c3c(c(O)c2[C@@H](O[C@H]2C[C@H](N)[C@H](O)[C@H](C)O2)C1)C(=O)c1ccccc1C3=O", "Potency": "4.77 µM [inconclusive] (active)"}, {"smiles": "N=C(N)c1ccc(/C=C/c2ccc(C(=N)N)cc2O)cc1", "Potency": "inactive"}, {"smiles": "Cc1cnc(C(=O)O)c[n+]1[O-]", "Potency": "inactive"}, {"smiles": "CCCCCCCCCCCCCCCCCCOCC(COP(=O)([O-])OCC[N+](C)(C)C)OC", "note": "(stereo not given)", "Potency": "inactive"}, {"smiles": "CCC1OC(=O)C[C@@H](O)[C@H](C)[C@@H](O[C@@H]2O[C@H](C)C[C@H](N(C)C)[C@H]2O)[C@@H](CC=O)C[C@@H](C)C(=O)/C=C/[C@]2(C)OC2C1C", "note": "(stereo not given in full)", "Potency": "16.9 µM [inconclusive] (active)"}, {"smiles": "O=C1OC(=O)c2cc(-c3ccc4c(c3)C(=O)OC4=O)ccc21", "Potency": "inactive"}, {"smiles": "CO[C@H]1C[C@H](O[C@H]2[C@H](C)[C@@H](O[C@@H]3O[C@H](C)C[C@H](N(C)C)[C@H]3O)[C@@H](C)C[C@]3(CO3)C(=O)[C@H](C)[C@@H](O)[C@@H](C)[C@@H](C)OC(=O)[C@@H]2C)O[C@@H](C)[C@@H]1O", "Potency": "inactive"}, {"smiles": "NCC1CCC(C(=O)O)CC1", "note": "(stereo not given)", "Potency": "inactive"}, {"smiles": "COc1ccc([C@@H]2CC(=O)c3c(O)cc(O[C@@H]4O[C@H](CO[C@@H]5O[C@@H](C)[C@H](O)[C@@H](O)[C@H]5O)[C@@H](O)[C@H](O)[C@H]4O)cc3O2)cc1O", "Potency": "inactive"}, {"smiles": "CCOc1ccc(NC(=S)Nc2ccc(OCC)cc2)cc1", "Potency": "inactive"}, {"smiles": "FC(F)(F)C(F)(F)C(F)(F)C(F)(F)C(F)(F)F", "Potency": "inactive"}, {"smiles": "CCN(CC)CCOC[C@H]1O[C@@H](O)[C@H](OCCN(CC)CC)[C@@H](O)[C@@H]1O", "Potency": "inactive"}, {"smiles": "CCOC(=O)Cc1ccc(-c2ccccc2)cc1", "Potency": "inactive"}, {"smiles": "O=C1C2CC3CC1CC(O)(C3)C2", "Potency": "inactive"}, {"smiles": "COC1=C(OC)C(=O)C(C/C=C(\\C)CC/C=C(\\C)CC/C=C(\\C)CC/C=C(\\C)CC/C=C(\\C)CC/C=C(\\C)CC/C=C(\\C)CC/C=C(\\C)CC/C=C(\\C)CCC=C(C)C)=C(C)C1=O", "Potency": "inactive"}, {"smiles": "Nc1cc(Cl)c(NC2=NCCN2)c(Cl)c1", "Potency": "inactive"}, {"smiles": "C[S+](C)CCC(N)C(=O)O", "note": "(stereo not given)", "Potency": "inactive"}, {"smiles": "COc1ccc(/C=C/C(=O)Nc2ccccc2C(=O)O)cc1OC", "Potency": "inactive"}, {"smiles": "CC(C)=CCC/C(C)=C/CC/C(C)=C/CC/C=C(\\C)CC/C=C(\\C)CCC=C(C)C", "Potency": "inactive"}, {"smiles": "CCOC(=O)COc1ccc2c(=O)cc(-c3ccccc3)oc2c1", "Potency": "inactive"}, {"smiles": "CC[C@@H](C)[C@H](N)C(=O)O", "Potency": "inactive"}, {"smiles": "Nc1nc(/C(=C/CC(=O)O)C(=O)N[C@@H]2C(=O)N3C(C(=O)O)=CCS[C@H]23)cs1", "Potency": "inactive"}, {"smiles": "COc1cc2c(cc1O)CCN[C@]21CS[C@@H]2c3c(OC(C)=O)c(C)c4c(c3[C@H](COC1=O)N1[C@@H]2[C@H]2c3c(cc(C)c(OC)c3O)C[C@@H]([C@@H]1O)N2C)OCO4", "Potency": "33.8 nM [inconclusive] (active) and 49 nM [inconclusive] (active)"}, {"smiles": "C=CCN1C(=O)C(CC(C)C)NC1=S", "note": "(stereo not given)", "Potency": "inactive"}, {"smiles": "CCCOC(=O)c1ccc(O)cc1", "Potency": "inactive"}, {"smiles": "CN(Cc1ccccc1)Cc1ccccc1", "Potency": "inactive"}, {"smiles": "CC(C)NCC1CCc2cc(CO)c([N+](=O)[O-])cc2N1", "note": "(stereo not given)", "Potency": "inactive"}, {"smiles": "CCCC(=O)c1cc(O)c(O)cc1O", "Potency": "inactive"}, {"smiles": "CCCOC(=O)c1ccccc1O", "Potency": "inactive"}, {"smiles": "CCCCCCOC(=O)c1cccnc1", "Potency": "inactive"}, {"smiles": "NC[C@@H]1CC[C@@H](N)[C@@H](O[C@H]2[C@H](O)[C@@H](O[C@H]3O[C@H](CO)[C@@H](O)[C@H](N)[C@H]3O)[C@H](N)C[C@@H]2N)O1", "Potency": "inactive"}, {"smiles": "CC(C)COC(=O)OCN1C(=O)CN(CCN2CC(=O)N(COC(=O)OCC(C)C)C(=O)C2)CC1=O", "Potency": "inactive"}, {"smiles": "O=C1[O][Bi][O]c2ccccc21", "Potency": "inactive"}, {"smiles": "C[C@H](NCCc1ccc(O)cc1)[C@H](O)c1ccc(O)cc1", "Potency": "inactive"}, {"smiles": "Cc1cn([C@H]2C[C@H](O)[C@@H](CO)O2)c(=O)[nH]c1=O", "Potency": "inactive"}, {"smiles": "CCSCC", "Potency": "inactive"}, {"smiles": "NCC(O)CC(=O)O", "note": "(stereo not given)", "Potency": "inactive"}, {"smiles": "C(=C\\c1ccncc1)/c1ccccc1", "Potency": "inactive"}, {"smiles": "O=C(O)CCCC/C=C(\\c1ccccc1)c1cccnc1", "Potency": "inactive"}]}]}
